# ALOX12 inh – inhibitors of human 12S-lipoxygenase ALOX12. P18054. purified 12hLO, xylenol orange hydroperoxide absorbance. Potency, µM (top dose mostly 108 µM), without a hit: at the top dose activity change, negative = inhibition, actives largely listed as inhibitors. 1.1% of 580,000 active. AID 1671190
#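 Purified human 12hLO at 150 nM in 25 mM Hepes, 0.01% Triton X-100, pH 7.0, preincubated 15 min at room temperature with compound. Reaction started with 40 uM arachidonic acid, 30 min at room temperature. Hydroperoxide measured by Fe-xylenol orange, 573/405 nm absorbance ratio.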
# ELG1 repair inh – inhibitors of ELG1-dependent DNA repair in HEK293T cells. HEK293T ELG1-luciferase reporter, luminescence, 16 h; DNA damage induced by 5-fluorouridine. Potency, µM (top dose mostly 46.1 µM), for the others: top-dose activity change, negative = inhibition, actives largely listed as inhibitors. 2.3% of 330,000 active; further: nearly all actives have a fitted effect of over 55% in size
#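 Overnight (16 hr) co-exposure of 2,000 cells/well to 5-fluorouridine and compound at 37 °C preceded detection. Luciferase was quantified via ONE-Glo luminescence; loss of signal denotes inhibition.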
# Gal4-VP16 FLuc – Gal4-VP16 reporter inhibition counter-screen. 3.5% of 310,000 active. Drosophila S2 Gal4-VP16 UAS-luciferase, luminescence, 20 h. Potency, µM (doses to about 53.6 µM), without a hit: at the top dose activity, negative = inhibition, hits mostly inhibitors. AID 2546;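 further: Gal4-VP16 expression switched on by copper sulfate through the metallothionein promoter; nearly all actives have a fitted effect of over 50% in size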
# RORgamma inh – blocks mouse ROR gamma transcriptional activity; P51450; Drosophila S2 Gal4-RORgamma UAS-luciferase reporter, 20 h; Potency, µM (highest dose often 53.6 µM), for inactives: top-dose activity change, negative = inhibition, hits mostly inhibitors; 5.4% of 310,000 active; further: nearly all actives have a fitted effect of over 60% in size
# Target sequence (P51450 whole entry, looked up, the tested form may be a part): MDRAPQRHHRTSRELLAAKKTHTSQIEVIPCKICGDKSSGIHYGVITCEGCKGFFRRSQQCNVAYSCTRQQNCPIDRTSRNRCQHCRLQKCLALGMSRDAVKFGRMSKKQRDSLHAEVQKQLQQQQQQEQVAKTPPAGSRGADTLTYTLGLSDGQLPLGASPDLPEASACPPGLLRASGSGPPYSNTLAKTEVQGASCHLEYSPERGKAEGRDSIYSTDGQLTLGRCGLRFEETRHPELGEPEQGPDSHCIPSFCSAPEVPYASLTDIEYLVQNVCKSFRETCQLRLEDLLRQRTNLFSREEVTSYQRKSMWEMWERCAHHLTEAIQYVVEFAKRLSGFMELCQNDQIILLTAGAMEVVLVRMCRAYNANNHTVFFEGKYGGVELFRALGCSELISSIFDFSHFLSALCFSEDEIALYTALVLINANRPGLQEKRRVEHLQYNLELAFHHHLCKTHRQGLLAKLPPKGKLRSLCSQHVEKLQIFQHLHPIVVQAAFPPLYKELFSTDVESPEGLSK
#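 Stable Schneider cell line, Gal4 DNA-binding domain fused to ROR gamma, UAS-luciferase. Cmpd 1 hr RT → CuSO4 700 uM final → 20 hr RT → luciferase reagent 10 min → luminescence.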
# TDP1 cell noCPT – qHTS for Inhibitors of human tyrosyl-DNA phosphodiesterase 1 (TDP1): qHTS in cells in absence of CPT. DT40 Tdp1-/- hTDP1 cells, no CPT, ATP luminescence, 48 h. Potency, µM (series often up to 46.2 µM), without a hit: at the highest dose activity change, negative = growth inhibition, usual class: inhibitors. 15% of 420,000 active; further: nearly all actives have a fitted effect of over 55% in size
#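 Chicken DT40 Tdp1-/- cells complemented with human TDP1, screened without camptothecin (DMSO vehicle only), 400 cells/well. Compounds pin-transferred, cells incubated at 37 °C for at least 48 hr. Growth read as ATP-dependent luminescence (CellTiter-Glo, 30 min at RT).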
# TDP1 cell CPT – DT40-hTDP1 cell growth loss with CPT | chicken DT40 Tdp1-/-;hTDP1 cells + 20 nM CPT, ATP luminescence, 48 h | Potency, µM (doses to about 46.2 µM), for the others: at the top dose activity change, negative = growth inhibition, most hits filed as inhibitors | 12% of 420,000 active | AID 686979; further: nearly all actives have a fitted effect of over 55% in size
#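 Chicken DT40 Tdp1-/- cells complemented with human TDP1, 400 cells/well, exposed to compounds plus 20 nM camptothecin for at least 48 h at 37 C; viability read as ATP content by CellTiter-Glo luminescence.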
# Active calls of the source: *; ? = inconclusive; · = no result shown; [ ] = remark or other dose. Rows were chosen to be rich in hits. Some 15% of all compounds tested hit in one or more screens of this group. The call rests on the fitted dose curve; in most records, active means well fitted curve in the direction sought with a large enough effect; inconclusive means small, poorly fitted or top-dose-only effect, or another doubt; inactive means no such curve, though single readings can be large; an effect the other way counts as inactive or inconclusive. On the % scale 0 is the no-effect control and ±100 the full control effect; potency means the concentration at half of the fitted maximal effect.
SMILES,ALOX12 inh,ELG1 repair inh,Gal4-VP16 FLuc,RORgamma inh,TDP1 cell noCPT,TDP1 cell CPT
O=C(NCCN1C(=O)S/C(=C\c2ccc(Cl)c([N+](=O)[O-])c2)C1=O)C1=COCCO1,?,?,·,·,8.2µM*,20.6µM*
CC(=O)Nc1cccc(NC(=O)C2(Cc3nc4ccccc4s3)CCCC2)c1,4.8%,·,·,·,·,·
O=C(COc1cccnc1[N+](=O)[O-])c1ccc(Cl)s1,39.8µM*,-1.0%,?,-44.2%,16.4µM*,16.4µM*
Cc1ccc(NC(=O)c2nn(CC(C)C)c(=O)c3ccccc23)cc1S(=O)(=O)N1CCOCC1,-6.8%,·,·,·,·,·
Cc1cccnc1NC(=S)NC(=O)/C=C/c1ccco1,70.4%,?,7.94µM*,2.82µM*,-18.0%,-16.7%
NC(=O)c1ccccc1NC(=O)c1ccccc1-c1ccccc1,1.6%,·,·,·,·,·
CCCNC(=O)C1(C)CCN(C(=O)C2(c3ccc(Cl)cc3)CCCC2)C1 (centres undefined),0.9%,·,·,·,?,?
CC1(C(=O)N2CCCC2C(=O)Nc2ccccc2Oc2cccnc2)CC1 (centres undefined),-1.3%,·,·,·,·,·
Cc1cc(C)[n+](C)c2ccccc12,·,·,·,·,-9.5%,2.9%
O=C(NCc1cccc(OC(F)(F)F)c1)c1ccc2c(c1)S(=O)(=O)c1cc(Cl)ccc1C2=O,?,-6.2%,·,·,-1.0%,5.1%
Cc1nc2ccc(C(=O)N3c4ccccc4CC3C)cc2s1 (centres undefined),-6.0%,-11.5%,1.8%,8.2%,?,23.1µM*
Cc1ccc([C@H]2N[C@]3(CCCN(Cc4ccc(F)cc4)C3=O)[C@H]3C(=O)N(Cc4ccccc4)C(=O)[C@@H]23)cc1,14.1µM*,·,·,·,?,?
Fc1ccc(Nc2nc(NC3CCCCCC3)nc3c2cnn3-c2ccccc2)cc1,-22.9%,·,·,·,·,·
CC(C)Oc1cccc(C(=O)C2CCCN(Cc3cnc(N4CCCC4)s3)C2)c1 (centres undefined),-1.1%,?,-8.3%,0.5%,?,?
O=S(=O)(NC(=S)c1ccccc1)c1ccccc1,?,·,·,·,-24.2%,10.1%
COCCNC(=O)[C@H]1C[C@H](Oc2cccnc2)CN1C(=O)NC1CCCC1,34.7%,·,·,·,·,·
CC(C)Cn1nc(C(=O)Nc2cccc(C(=O)NC3CC3)c2)c2ccccc2c1=O,10.0%,16.4µM*,·,·,18.4µM*,?
N#C/C(=C(O)\C=C\c1ccccc1)c1nc2ccccc2[nH]1,-5.2%,12.3%,-21.3%,2µM*,?,-18.0%
COC(=O)c1ccc(OCC2c3cc(OC)c(OC)cc3CCN2C(=O)COc2ccc(Cl)cc2)cc1 (centres undefined),5.2%,·,·,·,29.1µM*,20.6µM*
CCNC(=O)c1ccc(CN2C(=O)NC3(CCS(=O)(=O)CC3)C2=O)cc1,10.6%,·,·,·,·,·
C/C=C/c1ccc(OCC(=O)Nc2ccncc2)c(OC)c1,9.3%,5.2%,?,?,?,18.4µM*
COc1ccccc1C(=O)N1CCC(c2nc3ccccc3o2)CC1,11.1%,·,·,·,·,·
O=C(CC12CC3CC(CC(C3)C1)C2)Nc1ccc(-c2nc3ccccc3o2)cc1,-17.1%,·,·,·,·,·
Cn1c(C(=O)N2CCOCC2)cc2c(=O)n3ccccc3nc21,0.0%,4.0%,9.9%,-18.4%,-4.9%,-2.7%
C[C@H](CO)N1C[C@H](C)[C@@H](CN(C)CC2CCCCC2)Oc2c(NC(=O)CCC(F)(F)F)cccc2C1=O,-2.5%,-23.3%,·,·,14.6µM*,20.6µM*
SMILES,ALOX12 inh,ELG1 repair inh,Gal4-VP16 FLuc,RORgamma inh,TDP1 cell noCPT,TDP1 cell CPT
N#Cc1ccc(C23CC4(C2)[C@H](CN(Cc2cccnc2)[C@@H]4c2ccccc2)C3c2ccc(C(F)(F)F)cc2)cc1 (some centres undefined),·,·,4.8%,-1.8%,·,·
Nc1cc2c(cc1Br)-c1ccccc1C2=NO,-5.2%,·,·,·,?,25.9µM*
COc1ccc(-c2cc(C(F)(F)F)nc(SCC(=O)Nc3sc4c(c3C#N)CCC4)n2)cc1,?,?,3.0%,4.7%,5.8µM*,?
COc1cc(NC(=O)CN2c3ccccc3CC2C)cc(OC)c1OC (centres undefined),0.7%,16.4µM*,-0.3%,24.5%,?,?
Cc1ccc(SCCN2CCC(C(C)(C)C)CCC2=O)cc1 (centres undefined),-9.8%,?,18.5%,?,?,9.2µM*
C=CCn1c(NCCN(C)C)nc2c1c(=O)[nH]c(=O)n2C,-10.6%,·,·,·,·,·
Cc1cccc2sc(NNC(=O)c3ccc(S(=O)(=O)N4CCCC(C)C4)cc3)nc12 (centres undefined),?,?,3.16µM*,3.55µM*,3.66µM*,4.11µM*
O=C(C1=C[C@H](c2ccc(Br)cc2)C[C@H](OCCCCO)O1)N1CCN(Cc2ccccc2)CC1,-27.6%,-2.2%,-22.1%,?,?,23.1µM*
CC(=C\c1ccccc1)/C=C1/SC(=S)N(CCC(=O)Nc2ccccn2)C1=O,·,13.1%,3.1%,-14.2%,·,·
S=c1[nH]ccn1Cc1ccccc1,?,-1.1%,?,11.2µM*,-13.6%,?
C=CCN1C(c2ccc(Br)cc2)=CS/C1=C(\C#N)c1nnc(N2CCOCC2)n1-c1ccccc1,39.8µM*,·,·,·,-94.1%,?
CCN1CCN(c2ccc(S(=O)(=O)N3CCCCC3)cc2NC(=O)COc2ccc(F)cc2Cl)CC1,?,-16.6%,-19.1%,?,?,20.6µM*
CCCCCn1c(CN2CCN(Cc3ccccc3)CC2)nc2c1c(=O)n(C)c(=O)n2C,-0.8%,20.6µM*,-13.2%,?,14.6µM*,14.6µM*
COc1ccccc1NC(=S)NCc1ccccn1,1.1%,14.6%,?,?,4.11µM*,2.31µM*
COC(=O)c1ccc(NC(=O)CN(CCc2ccccc2)S(=O)(=O)c2ccc(OC)cc2)cc1,-17.8%,·,·,·,20.6µM*,?
O=C1NC2(C(=O)Nc3ccc(F)c(Cl)c3)CCC(=O)N2c2ccccc21 (centres undefined),48.7%,·,·,·,·,·
CCOc1ccccc1NC(=O)NCc1ccc(F)cc1,0.4%,4.5%,3.2%,14.8%,-27.9%,-25.1%
O=C(/C=C\c1ccco1)NC(=S)Nc1ccccc1O,?,?,?,22.4µM*,?,18.4µM*
O=c1c2ccccc2c(/C=N/n2cnnc2)c(O)n1-c1ccccc1,-11.3%,6.1%,-2.9%,-33.3%,-10.1%,-21.5%
O=C(NCc1cccnc1)c1ccc([N+](=O)[O-])cc1,-22.6%,8.2%,-8.7%,-20.3%,6.5%,3.8%
COc1ccc(-n2c(-c3ccccc3)nnc2-c2ccc(Cl)cc2)cc1,0.0%,2.3%,-11.8%,9.3%,?,-11.9%
Cc1ccc2nc(-c3cc(NC(=O)c4cccc(Cl)c4)ccc3O)oc2c1,26.9%,·,·,·,·,·

# High-throughput results deposited in PubChem by National Center for Advancing Translational Sciences (NCATS).
